Source: PubChem BioAssay AID2129 (The Scripps Research Institute Molecular Screening Center, 2009)
Where “and” joins values, the source holds several entries; their conditions need not be identical. Identical values can stand only once. Out of some 320,000 compounds screened, about 2,200 (0.69%) were called active.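 The calls were made as follows: active = inhibition above the mean of all tested compounds plus 3 SD, cutoff set per campaign (cut at about 30% in these data); inactive = the rest.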 For the sample, actives were picked, then their nearest neighbours and some compounds at random. Some structures have more than one record in an assay (separate samples or runs), and their calls can disagree.

Target: Bcl-2-like protein 1 (Homo sapiens) (UniProt Q07817)
Assay: Bcl-xL/Bim BH3 interaction blockers – biochemical, fluorescence polarization, HTS, primary screen (AID 2129);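 also: 0% = DMSO wells and 100% = unlabeled Bim-BH3 peptide competitor; inhibitors lower millipolarization by displacing the labeled peptide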
Conditions: GST-Bcl-xL / FITC-Bim BH3 peptide fluorescence polarization; at 10.9 µM; stronger effect = higher value

Sequence of Bcl-2-like protein 1 (Homo sapiens) (Q07817 whole entry, looked up): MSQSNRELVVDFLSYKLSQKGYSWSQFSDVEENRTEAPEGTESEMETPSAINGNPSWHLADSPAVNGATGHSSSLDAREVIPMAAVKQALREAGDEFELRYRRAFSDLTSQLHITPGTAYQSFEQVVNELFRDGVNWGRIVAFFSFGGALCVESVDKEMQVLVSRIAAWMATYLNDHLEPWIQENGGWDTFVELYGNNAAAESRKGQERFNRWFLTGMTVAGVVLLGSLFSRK

Row | SMILES | inhibition
1 | CCOC(=O)C1=C(O)/C(=C/c2ccc(OCC(=O)Nc3ccc(C)cc3)cc2)N=C1C | -2.9% (inactive)
2 | COc1ccc(C(=O)C2CCCN(C(=O)c3ccc(OC)o3)C2)c(C)c1 (stereo not drawn) | 7.44% (inactive)
3 | C[n+]1ccc(C(=O)NCc2ccccc2)cc1 | -12.9% (inactive)
4 | CC(C)[C@@H](NC(=O)OC(C)(C)C)C(=O)NCC1CCC(C(=O)N[C@@H](Cc2ccccc2)C(=O)O)CC1 (stereo partly drawn) | 7.31% (inactive)
5 | CCn1c(SCc2ccccc2)nc2cc(OC)c(OC)cc2c1=O | 3.12% (inactive)
6 | CN(CCO)S(=O)(=O)c1ccc2c(c1)C(=O)c1cc(S(=O)(=O)N(C)CCO)ccc1-2 | 1.55% (inactive)
7 | CC/C(C)=N/Nc1nc2sc3c(c2c(=O)[nH]1)CC(C)(C)OC3 | 67.3% (active)
8 | CN(C)CCCCCN(C)Cc1cc2ccccc2o1 | 0.68% (inactive)
9 | CC(=O)Nc1ccc(NC(=O)CSC2=NS(=O)(=O)c3ccccc3N2)cc1 | 1.27% (inactive)
10 | O=C1CCCN1CCCNC(=S)Nc1ccc(F)c(Cl)c1 | 5.5% (inactive)
11 | CN(CC(=O)Nc1ccc(Cl)c(C(F)(F)F)c1)C(=O)CCC(=O)c1ccccc1 | 45.3% (active)
12 | CN(C)[C@@H]1C(=O)C(C(N)=O)=C(O)[C@@]2(O)C(=O)C3=C(O)c4c(O)ccc(Cl)c4[C@@H](O)[C@H]3C[C@@H]12 | 15.2% (inactive)
13 | COC(=O)[C@H](Cc1ccccc1)NC(=O)Nc1ccc(OC)cc1 | 0.58% (inactive)
14 | C/C(=N\NC(=O)c1ccoc1C)c1ccccc1O | 4.04% (inactive)
15 | Cc1oc2c(C)c3oc(=O)c(CC(=O)N[C@@H](CC(C)C)C(=O)N[C@@H](Cc4ccccc4)C(=O)O)c(C)c3cc2c1C | 10.3% (inactive)
16 | NC(=O)CC(NC(=O)Cc1cccc2ccccc12)c1ccc(NCc2cc(F)ccc2F)c([N+](=O)[O-])c1 (stereo not drawn) | -3.93% (inactive)
17 | COc1cc(C(=O)NCc2ccc3c(c2)cc(C)n3C)cc(OC)c1OC | 33.2% (active)
18 | CC[C@]1(O)CC2CN(CCc3c([nH]c4ccccc34)[C@@](C(=O)OC)(c3cc4c(cc3OC)N(C=O)[C@H]3[C@@](O)(C(=O)OC)[C@H](OC(C)=O)[C@]5(CC)C=CCN6CC[C@]43[C@@H]65)C2)C1 (stereo partly drawn) | 15% (inactive)
19 | O=C(NCCc1ccccn1)c1cc(-c2ccc(Cl)cc2)nc2ccccc12 | -6.46% (inactive)
20 | O=C1CCC(=O)N1c1ccc(NCCc2ccccc2F)c([N+](=O)[O-])c1 | 4.81% (inactive)
21 | O=C1c2ccccc2-c2ncnc3c(N4CCOCC4)cc(N4CCOCC4)c1c23 | 48.5% (active)
22 | O=C(O)/C=C/c1ccc(S(=O)(=O)N2CCCCCC2)cc1 | -3.18% (inactive)
23 | COc1cccc2cc(S(=O)(=O)c3ccc(C)cc3)/c(=N/NS(=O)(=O)c3ccc(C)cc3)oc12 | 5.22% (inactive)
24 | CCN(CC)c1ccc2oc(=O)c(C)nc2c1 | 31.2% (active)

Row | SMILES | inhibition
25 | COc1ccc(NC(=S)N2N=CCC2c2ccccc2)cc1 (stereo not drawn) | 1.8% (inactive)
26 | CCC1(C)Cc2c(sc3nc(SC)[nH]c(=O)c23)CO1 (stereo not drawn) | 0.11% (inactive)
27 | Cc1nnc(NC(=O)/C=C/c2ccco2)s1 | 39.6% (active)
28 | Cc1ccc(CSCC(=O)N(C)CC(=O)Nc2ccc(C)cc2)cc1 | 1.73% (inactive)
29 | COc1ccc(N2CC(C(=O)NCCN3C(=O)S/C(=C\c4cccnc4)C3=O)CC2=O)c(OC)c1 (stereo not drawn) | 149% (active)
30 | COc1ccccc1/C=C/C=N/n1c(-c2ccc(Cl)cc2Cl)n[nH]c1=S | -7.95% (inactive)
31 | COc1ccc(S(=O)(=O)N(C)CC(=O)NCCCN2CCOCC2)cc1Cl | -0.96% (inactive)
32 | COc1ccc(-c2nc(CS(=O)CC(=O)NCc3ccccn3)c(C)o2)cc1 (stereo not drawn) | 95.6% (active)
33 | CCSc1nc2sc3c(c2c(=O)[nH]1)CC(C)(C)OC3 | 4.34% (inactive)
34 | CCCCCCCC1(C)NC(=O)N(CC(=O)Nc2cc(C)on2)C1=O (stereo not drawn) | 3.89% (inactive)
35 | CC(C)c1ccc(N2CC(C(=O)Nc3nccs3)CC2=O)cc1 (stereo not drawn) | -0.59% (inactive)
36 | CC(=O)CC[C@@H](C)O[C@@H]1OC(C)[C@H](O)CC1O (stereo partly drawn) | 1.11% (inactive)
37 | C=CCOc1cccc(C2C(C(=O)c3ccc(C)o3)=C(O)C(=O)N2c2nnc(C)s2)c1 (stereo not drawn) | 88.7% (active)
38 | Cc1noc(C)c1CSCC(=O)Nc1nc2ccc(Oc3ccccc3)cc2s1 | 3.02% (inactive)
39 | CCCCCCCCCOC1OC(CO)C(O)C(O)C1NC(C)=O (stereo not drawn) | 0.06% (inactive)
40 | Cc1cnc(C(=O)Oc2cccc(Cl)c2Cl)cn1 | 9.01% (inactive)
41 | COc1ccc(C(=O)COC(=O)CNC(=O)c2cccs2)cc1Br | 5.14% (inactive)
42 | CC(C)OC(=O)CN1C(=O)C(=O)c2ccccc21 | 10.2% (inactive)
43 | CSc1nc2ccccc2cc1/C=C(\C#N)c1ccc(Cl)cc1Cl | 1.93% (inactive)
44 | CN(C(=O)COC(=O)c1nc(Cl)ccc1Cl)C1CCS(=O)(=O)C1 (stereo not drawn) | -2.39% (inactive)
45 | CCOC(=O)c1ccccc1CN1C(=O)c2ccccc2S1(=O)=O | 4.12% (inactive)
46 | CCOc1cc(/C=C/C(=O)OCC(=O)NCCN2C(=O)CSC2=O)ccc1OCC(C)C | -5% (inactive)
47 | CCN(CC)CCNc1nc(-c2ccc(OC(F)F)cc2)c(C)s1 | 4.61% (inactive)
48 | COc1ccccc1NC(=O)C[n+]1ccccc1 | -1.13% (inactive)

Row | SMILES | inhibition
49 | COC(=O)[C@H]1[C@H]2C[C@H]3c4[nH]c5ccccc5c4CCN3C[C@@H]2CC[C@@H]1O | 6.53% (inactive) and 60% (active)
50 | COc1ccccc1NC(=S)N1CCC(NC(=O)C23CC4CC(CC(C4)C2)C3)CC1 | 2.22% (inactive)
51 | CNC(=S)NNC(=O)c1oc2nc(-c3ccccc3)cc(-c3ccco3)c2c1N | 30.6% (active)
52 | COC(=O)c1ccc(SCc2ccccc2)nc1 | 6.87% (inactive)
53 | COc1ccc(C(=O)NCCNc2ccc([N+](=O)[O-])cn2)cc1 | -0.8% (inactive)
54 | CC(=O)c1ccc(-c2ccc(Cn3c(C)nc4cc(N)c(C)nc43)cc2)cc1 | -0.35% (inactive)
55 | CCCCCN(C(=O)NC(=O)Nc1ccccc1C)S(C)(=O)=O | 2.62% (inactive)
56 | CCCc1cc(=O)[nH]c(SCC(=O)N2CCN(S(=O)(=O)c3ccc(C)cc3C)CC2)n1 | 3.73% (inactive)
57 | CCOC(=O)[C@@H]1[C@H]2COc3cc(OC)ccc3[C@@H]2N2C(=O)N(c3cccc(C)c3)C(=O)[C@@]12C | 3.42% (inactive)
58 | O=C(CNC(=O)Cc1ccccc1)N=Nc1c(O)[nH]c2ccc(Br)cc12 | 10.3% (inactive)
59 | CC(OC(=O)C1CC(=O)N(Cc2ccccc2)C1)C(=O)Nc1ccccc1[N+](=O)[O-] (stereo not drawn) | 5.02% (inactive)
60 | COc1ccc(CN(C)Cc2nc3cc(OC)c(OC)cc3c(=O)[nH]2)c(OC)c1 | 85.4% (active)
61 | CSc1c(SCc2ccccc2)cnn(Cc2ccccc2)c1=O | 145% (active)
62 | O=S(=O)([N-]c1nc2ccccc2nc1-[n+]1ccc(Cc2ccccc2)cc1)c1ccc(Br)s1 | 82.6% (active)
63 | O=C(Cn1cnc2ccccc21)Nc1ccccc1-c1ccccc1 | 7.35% (inactive)
64 | CCCc1nc2scc(-c3ccc(C)cc3)c2c(=O)n1N | 1.66% (inactive)
65 | C[N+](C)(CCCCCC[N+](C)(C)CCCN1C(=O)c2cccc3cccc(c23)C1=O)CCCN1C(=O)c2cccc3cccc(c23)C1=O | 1.22% (inactive)
66 | CCOCN(C(=O)Cn1c(C(C)O)nc2ccccc21)c1c(C)cccc1CC (stereo not drawn) | 6.75% (inactive)
67 | CCOC(=O)N1CCN(Cc2nnc(-c3ccccc3Cl)o2)CC1 | -2.11% (inactive)
68 | Cc1ccccc1NC(=O)Cc1nc(COC(=O)c2ccc(C(F)(F)F)cc2)cs1 | -1.31% (inactive)
69 | COc1c(O)ccc2c1CN1CCc3cc4c(cc3C1C2)OCO4 (stereo not drawn) | 33.7% (active)
70 | Cc1nn(-c2cc(Cl)ccc2N)c(=O)c2ccccc12 | -0.7% (inactive)
71 | Cc1ccccc1N1C(=O)C2ON(c3ccccc3)C(c3ccncc3)C2C1=O (stereo not drawn) | 4.04% (inactive)
72 | O=C(O)CCn1c(Cc2ccccc2)nc2ccccc21 | 1.07% (inactive)

Row | SMILES | inhibition
73 | O=C(NC1CC2CCCC(C1)N2C(=O)N1CCCCC1)C1CCCCC1 (stereo not drawn) | 0.87% (inactive)
74 | O=C(COC(=O)c1ccco1)NCc1ccc(Cl)cc1 | 3.7% (inactive)
75 | CCOCC(=O)NCc1ccc2c(c1)cc(C)n2C | 19.5% (inactive)
76 | Cc1ccc(C(=O)CCC(=O)N(C)CC(=O)Nc2c(Cl)cccc2Cl)cc1 | -0.97% (inactive)
77 | CC1CC(c2ccccc2)n2nc(NC(=O)c3cccs3)nc2N1 (stereo not drawn) | 3.43% (inactive)
78 | Cc1ccc2c(Cl)c(C(=O)NCCCn3ccnc3)sc2c1 | 6.22% (inactive)
79 | Cc1ccc([N+](=O)[O-])c(OCCCNCC(C)O)c1 (stereo not drawn) | 8.16% (inactive)
80 | Cc1ccc(NS(=O)(=O)c2ccc3c(c2)NC(=O)CO3)cc1 | 0.04% (inactive)
81 | COCCOC(=O)c1sc(=S)n(CCOC)c1N | 90.3% (active)
82 | COc1ccccc1-n1cnc2cc(NS(=O)(=O)c3ccccc3)ccc21 | 2.73% (inactive)
83 | Cc1cccc(NC(=O)c2cc(S(=O)(=O)N3CCC4(CC3)OCCO4)ccc2F)c1 | 0.06% (inactive)
84 | COc1ccc(NC(=O)CN(C)C(=O)c2cc(-c3ccc(C)o3)nc3ccccc23)cc1 | 1.46% (inactive)
85 | CCOC(=O)c1c(-c2ccccc2)oc2cc(Br)c(O)c(C=O)c12 | 11.5% (inactive)
86 | COc1cc(/C=C2\CCCc3c2nc2ccccc2c3C(=O)O)cc(Cl)c1O | 9.54% (inactive)
87 | COc1cccc(COc2ccc(N(C)S(=O)(=O)c3ccccc3)cc2)c1 | -4.97% (inactive)
88 | CN1C(C)(C)CC(NC(=O)CCC(=O)NC2CC(C)(C)N(C)C(C)(C)C2)CC1(C)C | 2.66% (inactive)
89 | COc1ccc(Nc2nc(-c3cccnc3)nc3ccccc23)cn1 | 118% (active)
90 | CC1CCCCC1NC(=O)/C(C#N)=C/C=C/c1ccccc1[N+](=O)[O-] (stereo not drawn) | 7.36% (inactive)
91 | CCOC(=O)c1c(NC(=O)/C=C/c2ccco2)sc(C)c1C | 0.59% (inactive)
92 | COCCn1c(N)c(N(Cc2ccccc2)C(=O)C2CCCCC2)c(=O)[nH]c1=O | -0.25% (inactive)
93 | COCCNC(=O)Nc1ccc2nc(-c3ccco3)c(-c3ccco3)nc2c1 | 120% (active)
